Measured values: PubChem BioAssay (NCI)
Several values for one entry are separate records, joined by “and”; a condition that tells them apart may be missing. Equal values may be shown once. Compounds without any hit were thinned out: in the full panel of roughly 83,000, 20% have a hit.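 Single-dose data. Exposure time 48 hours. Values below 10 considered active.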 Activity calls are given as the source filed them.

How the values were obtained:
Experiment in all cases: NCI-60 one-dose screen, 48 h (100 = growth as untreated, 0 = no growth, -100 = all killed)
Conditions in all cases: 10 µM unless noted
[1] = tested on: DU-145 prostate
[2] = tested on: K-562 leukemia
[3] = tested on: MALME-3M melanoma
[4] = tested on: MDA-MB-231 breast
[5] = tested on: RXF 393 renal
[6] = tested on: SF-268 CNS
[7] = tested on: SF-295 CNS
[8] = tested on: SF-539 CNS
[9] = tested on: UACC-257 melanoma
[10] = tested on: M14 melanoma

Row | SMILES | growth [1] | growth [2] | growth [3] | growth [4] | growth [5] | growth [6] | growth [7] | growth [8] | growth [9] | growth [10]
1 | O=C(N/N=C/c1cccc2ccccc12)C1CC1 | 128% (inactive) and 120% (inactive) | 92.3% (inactive) and 114% (inactive) | 110% (inactive) | 95.4% (inactive) and 91.3% (inactive) | 111% (inactive) and 110% (inactive) | 115% (inactive) and 104% (inactive) | 118% (inactive) and 92.9% (inactive) | 111% (inactive) and 102% (inactive) | 103% (inactive) and 100% (inactive) | 110% (inactive) and 108% (inactive)
2 | Cc1cc(O)c(C(C)C)cc1N | 115% (inactive) and 116% (inactive) | 113% (inactive) and 101% (inactive) | 113% (inactive) and 112% (inactive) | 103% (inactive) and 92.3% (inactive) | 119% (inactive) and 115% (inactive) | 102% (inactive) and 120% (inactive) | 104% (inactive) and 99% (inactive) | 101% (inactive) and 95.6% (inactive) | 107% (inactive) and 111% (inactive) | 108% (inactive) and 112% (inactive)
3 | CCNC(=O)Nc1ccc(-c2nc3c(c(N4CCOC[C@@H]4C)n2)CCN(C2COC2)C3)cc1 | 49.7% (inactive) and 19.4% (inactive) | 61.6% (inactive) and 17.2% (inactive) | -9.78% (active) and -10.6% (active) | 44.5% (inactive) and 23.2% (inactive) | 3.76% (active) and -28.4% (active) | 54.3% (inactive) and 17.6% (inactive) | 18.4% (inactive) and -25.6% (active) | 33.2% (inactive) and -21.9% (active) | 36.7% (inactive) and -27% (active) | 37.3% (inactive) and 8.1% (active)
4 | O=[N+]([O-])c1ccc2nc3c4ccccc4c4ccccc4c3nc2c1 | 100% (inactive) | 67.4% (inactive) | 98.6% (inactive) | 70.2% (inactive) | 96% (inactive) | 78% (inactive) | 107% (inactive) | 91% (inactive) | 82.5% (inactive) | 90.3% (inactive)
5 | Cc1cc(O)c2c(c1)C(=O)c1cc(O)cc(O)c1C2=O | 87.2% (inactive) and 104% (inactive) | 75.9% (inactive) and 87.9% (inactive) | 54.4% (inactive) and 94.1% (inactive) | 78.7% (inactive) and 87.3% (inactive) | 90.7% (inactive) and 107% (inactive) | 89.8% (inactive) and 97.6% (inactive) | 82.8% (inactive) and 94.9% (inactive) | 93.1% (inactive) and 86% (inactive) | 84.8% (inactive) and 92.2% (inactive) | 110% (inactive) and 93.6% (inactive)
6 | CNc1cc(-c2cccc(OC(F)(F)F)c2)nc2ccc(N3CCCC3)cc12 | -43.5% (active) and 6.55% (active) and 12.9% (inactive) | -42.3% (active) and -31.2% (active) and -12.4% (active) | -74.2% (active) and -88.1% (active) and -75.4% (active) | -47.4% (active) and -63.4% (active) and -2.52% (active) | -64.4% (active) and -78.3% (active) and -67.5% (active) | 78.9% (inactive) and 61.6% (inactive) and 55.9% (inactive) | 82.8% (inactive) and -66.4% (active) and -74.5% (active) | -76.6% (active) and -78.4% (active) and -68.4% (active) | 82% (inactive) and -59.4% (active) and -57.4% (active) | -87% (active) and -86.6% (active) and -76.4% (active)
7 | CC(=O)c1ccccc1O | 112% (inactive) and 107% (inactive) and 116% (inactive) | 94.9% (inactive) and 95% (inactive) and 107% (inactive) | 101% (inactive) and 95% (inactive) and 114% (inactive) | 108% (inactive) and 99.3% (inactive) and 110% (inactive) | 101% (inactive) and 117% (inactive) and 129% (inactive) | 108% (inactive) and 99.6% (inactive) and 113% (inactive) | 108% (inactive) and 101% (inactive) and 105% (inactive) | 95.3% (inactive) and 103% (inactive) and 141% (inactive) | 109% (inactive) and 89.4% (inactive) and 96.1% (inactive) | 104% (inactive) and 98.3% (inactive) and 100% (inactive)
8 | CC(C)Cc1ccc(C(C)C(=O)NCc2ccc(Cn3c(=O)sn(CCCCl)c3=O)cc2)cc1 (configuration not stated) | 95% (inactive) and -78% (active) | 2.16% (active) | 110% (inactive) and -74.2% (active) | 104% (inactive) and -77.2% (active) | -94.2% (active) | 84.8% (inactive) and -40.3% (active) | 97.9% (inactive) and 53.7% (inactive) | 104% (inactive) and -90.3% (active) | 94.4% (inactive) and -21.2% (active) | 94% (inactive) and -58.1% (active)
9 | CC(O)Cn1cnc2c1c(=O)n(C)c(=O)n2C (configuration not stated) | – | – | 110% (inactive) | 95.5% (inactive) | 99.3% (inactive) | 103% (inactive) | 109% (inactive) | 93.7% (inactive) | 106% (inactive) | 104% (inactive)
10 | Cn1cc(-c2cc3c(Nc4ccc(CC(=O)Nc5cc(C(C)(C)C)on5)cc4)ncnc3[nH]2)cn1 | -15% (active) and -3.89% (active) | 4.78% (active) and 3.56% (active) | -50.5% (active) and -22.7% (active) | -6.46% (active) and -3.49% (active) | -51.7% (active) and -45.7% (active) | -27.7% (active) and -23.3% (active) | -0.861% (active) and 7.57% (active) | -49.9% (active) and -49% (active) | -11.9% (active) and -15.9% (active) | -34.2% (active) and -49.5% (active)
11 | COc1cc(C(=O)N/N=C/c2ccc(N(C)C)cc2)cc(OC)c1OC | 0.807% (active) | 14% (inactive) | – | 30.2% (inactive) | 26.4% (inactive) | 57.6% (inactive) | 19.1% (inactive) | 14.1% (inactive) | 43.2% (inactive) | 6.72% (active)
12 | CCOC(=O)c1sc(N)nc1-c1ccccc1 | 113% (inactive) | 96% (inactive) | 120% (inactive) | 117% (inactive) | 102% (inactive) | 108% (inactive) | – | 88.4% (inactive) | 98.1% (inactive) | –
13 | c1ccc(N(c2ccccc2)c2ccccc2)cc1 | 113% (inactive) | – | 93.8% (inactive) | 120% (inactive) | 122% (inactive) | 106% (inactive) | 92% (inactive) | 104% (inactive) | 104% (inactive) | 100% (inactive)
14 | CC12CCC(CC1)C(C)(C)O2 | 110% (inactive) | – | 101% (inactive) | 100% (inactive) | 117% (inactive) | 119% (inactive) | 91% (inactive) | 103% (inactive) | 108% (inactive) | 99.7% (inactive)
15 | CCOC(=O)C(CNc1ccccc1)C(=O)OCC | 109% (inactive) | 100% (inactive) | 115% (inactive) | 103% (inactive) | 98.4% (inactive) | 100% (inactive) | 101% (inactive) | 101% (inactive) | – | 109% (inactive)
16 | CCC(O)c1ccccc1 (configuration not stated) | 120% (inactive) and 118% (inactive) | 96.8% (inactive) and 104% (inactive) | 114% (inactive) and 111% (inactive) | 95.9% (inactive) and 112% (inactive) | 8.94% (active) and 98.9% (inactive) | 113% (inactive) | 95% (inactive) and 115% (inactive) | 89.2% (inactive) and 105% (inactive) | 135% (inactive) and 85.4% (inactive) | 100% (inactive)
